ADAM17 inh = inhibits human ADAM17 | P78536 | recombinant ADAM17, EDANS/DABCYL FRET peptide cleavage | inhibition, % at 6.95 µM | 0.83% of 370,000 active | AID 720648;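 active = inhibition above the mean of compounds lying between control limits plus 3 SD, set per campaign, cut at about 8.5% in these data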
Target sequence (P78536 215-824 limits assumed): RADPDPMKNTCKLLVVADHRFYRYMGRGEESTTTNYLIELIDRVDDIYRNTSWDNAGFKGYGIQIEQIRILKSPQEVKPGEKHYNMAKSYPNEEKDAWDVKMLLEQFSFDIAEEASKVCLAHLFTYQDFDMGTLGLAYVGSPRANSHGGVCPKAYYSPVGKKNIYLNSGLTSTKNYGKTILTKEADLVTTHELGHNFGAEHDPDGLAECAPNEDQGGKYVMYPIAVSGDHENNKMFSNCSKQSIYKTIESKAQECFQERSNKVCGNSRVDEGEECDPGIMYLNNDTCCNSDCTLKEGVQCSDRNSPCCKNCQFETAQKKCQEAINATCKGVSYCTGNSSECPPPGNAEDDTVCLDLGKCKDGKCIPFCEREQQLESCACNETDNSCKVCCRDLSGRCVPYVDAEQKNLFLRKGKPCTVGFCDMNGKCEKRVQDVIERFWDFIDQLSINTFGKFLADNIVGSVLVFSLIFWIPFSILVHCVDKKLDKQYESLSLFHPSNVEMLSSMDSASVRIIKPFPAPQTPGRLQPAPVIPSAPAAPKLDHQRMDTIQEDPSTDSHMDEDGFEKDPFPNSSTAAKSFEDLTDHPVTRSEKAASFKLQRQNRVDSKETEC
ADAM10 inh = ADAM10 inhibition, QFRET primary screen | O14672 | recombinant ADAM10, EDANS/DABCYL FRET peptide cleavage, 3 h | inhibition, % at 7 µM | 0.62% of 370,000 active | AID 720582;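 active = inhibition above a per-campaign cutoff equal to the mean of compounds falling between control-based bounds plus 3 SD, cut at about 20% in these data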
rCAG binder = molecules binding r(CAG) RNA repeats; 1.3% of 370,000 active; inhibition, % at 3 µM; r(CAG) RNA repeat, TO-PRO-1 dye displacement fluorescence;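 active = inhibition above the plate cutoff, the mean of all test compounds on that plate plus 3 SD, cut at about 35% in these data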;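 also: higher means more dye released from RNA so lower well fluorescence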
DSG3 Ab inh = inhibitors of pemphigus antibody binding to human desmoglein-3. AID 588358. DSG3-coupled beads, scFv-anti-DSG3-GFP binding, flow cytometry; active compounds read low. P32926. binding (percent of control), % at 10 µM. 0.48% of 310,000 active;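 active = binding more than 3 SD below its plate's average and above zero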;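 also: hits lower antibody fragment binding to DSG3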
MPTP inh = permeability transition pore inhibition; isolated mouse mitochondria, Ca2+ swelling absorbance, 30 min; inhibition, % at 10 µM; 1.4% of 360,000 active; AID 602449;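 active = inhibition of 50% or more, scaled per plate between neutral and stimulator controls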
proKLK7 act = activators of human kallikrein-7 zymogen; P49862; purified proKLK7, EDANS-DABCYL substrate fluorescence; 100% is mature enzyme control, 0% vehicle; activation, % at 7 µM; 0.9% of 370,000 active;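 active = activation above the mean of all tested compounds plus 3 SD, computed per campaign excluding outliers beyond control limits, cut at about 13% in these data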
ADAM10 counter = inhibits human ADAM10 in ADAM17 exosite counter-screen; shares compounds with ADAM17 inh; recombinant ADAM10, EDANS/DABCYL FRET peptide cleavage, 3 h; inhibition, % at 6.95 µM; 47% of 2,900 active; AID 743256;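 active = mean inhibition over the triplicate runs exceeds the activity threshold set in the earlier primary screen, cut at about 20% in these data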
ADAM17 confirm = human ADAM17 inhibition, confirmation; shares compounds with ADAM17 inh; recombinant ADAM17, EDANS/DABCYL QFRET peptide cleavage; inhibition, % at 6.95 µM; 65% of 2,900 active; AID 743257;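 active = mean inhibition across replicates above the hit cutoff set in the primary screen, cut at about 8.5% in these data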
Hits are given with their value; 0 = inactive; - = no result given. Shown are actives, neighbours in structure and some others; about 4.7% of the full set was active somewhere.

SMILES	ADAM17 inh	ADAM10 inh	rCAG binder	DSG3 Ab inh	MPTP inh	proKLK7 act	ADAM10 counter	ADAM17 confirm
CC1CCCCN1S(=O)(=O)c1ccc(S(=O)(=O)N(Cc2ccccc2)Cc2ccco2)cc1 (stereo not given)	16	0	0	0	0	0	20	12
O=C(N[C@H](C(=O)N1CCC[C@H]1C(=O)NCc1ccccc1)c1ccccc1)c1ccc(Cl)cc1Cl	0	0	0	-	-	0	-	-
COC(=O)C[C@@H]1OC[C@H](C(C)C)N1S(=O)(=O)c1ccc(C)cc1	0	0	0	-	0	0	-	-
CCOC(=O)Cc1csc(NC(=O)COc2ccccc2)n1	10.0	0	0	65	0	0	0	0
CCOC(=O)Cc1csc(NC(=O)c2cc(C)c(C)s2)n1	11	0	0	0	0	0	0	8.9
COc1ccc(CC(=O)Nc2ccc3c(c2)OC2(CCCC2)O3)c(OC)c1	10.6	0	0	0	0	0	0	0
COc1ccc(Cn2cc(CN3CCc4onc(-c5ccccc5OC)c4C3=O)nn2)cc1	0	0	0	-	0	0	-	-
Cc1ccc(NC(=O)CN2C(=O)NC(Cc3c[nH]c4ccccc34)C2=O)cc1S(=O)(=O)N1CCCCC1 (stereo not given)	11	0	0	-	0	0	22	14
COc1ccc(C(=O)N2CCCC(c3cc(C(=O)NCc4ccc(F)cc4)no3)C2)cc1 (stereo not given)	8.8	0	0	-	0	0	0	0
O=S(=O)(Cc1ccc(Cl)cc1)C1CCCCC1O (stereo not given)	11	0	0	0	0	0	0	0
NC(=O)CC[C@H](NC(=O)c1ccc(F)cc1)C(=O)OCC(=O)NCc1ccc(F)cc1	10	0	0	0	0	0	0	0
CCN(c1ccc(OC)cc1)S(=O)(=O)c1nnc(NC(=O)C2CCCCC2)s1	10	0	0	0	0	0	0	0
CCCCn1c(N)c(N(CCC(C)C)C(=O)COC(=O)c2ccccc2)c(=O)[nH]c1=O	0	0	0	0	0	0	-	-
CCCN1C/C(=C/c2ccc3c(c2)OCO3)C(=O)/C(=C/c2ccc3c(c2)OCO3)C1	10	0	0	0	0	0	0	28
OC(c1ccc2ccccc2c1)c1ncc(-c2cccc3ccccc23)[nH]1 (stereo not given)	0	0	0	-	0	0	-	-
CC(CCN1CCC(C(O)(c2ccccc2)c2ccccc2)CC1)Oc1cc(F)cc(F)c1 (stereo not given)	0	0	0	-	-	0	-	-
COc1ccc(-c2noc(-c3ccc4c(c3)OCO4)n2)cc1	0	0	0	-	0	0	-	-
Cc1ccc([N+](=O)[O-])cc1NC(=S)NC(=O)C(C)(C)C	0	0	0	0	0	0	-	-
O=C1Nc2ccccc2-n2nnnc2C1N1CCN(c2ccc(C(F)(F)F)cc2[N+](=O)[O-])CC1 (stereo not given)	8.6	0	0	-	0	0	32	18
COc1ccc(Cn2nnnc2C(c2cccs2)N2CCOCC2)cc1 (stereo not given)	8.7	0	0	0	0	0	0	11
CCOC(=O)C1=CN(Cc2cccc(F)c2)S(=O)(=O)NC1c1ccc2ccccc2c1 (stereo not given)	9.8	0	0	0	0	0	0	11
COC(=O)c1cc2c(c3c4ccccc4n(S(=O)(=O)c4ccccc4)c13)C(=O)N(Cc1ccc(C(F)(F)F)cc1)C2	0	0	0	-	-	0	-	-
COc1ccc([C@H]2CC(=O)C=C(c3ccc(F)cc3OCc3ccccc3)C2)cc1OC	9.8	0	0	0	0	0	0	0
CCCOC(=O)c1ccc(Oc2cn[nH]c2-c2ccc(OCC)cc2O)cc1	9.8	0	0	0	0	0	0	12
COc1ccc(NC(=O)c2nc(C)c(C3(C)CC(c4cccnc4)=NO3)s2)cc1 (stereo not given)	10.7	0	0	0	0	0	0	10.4
SMILES	ADAM17 inh	ADAM10 inh	rCAG binder	DSG3 Ab inh	MPTP inh	proKLK7 act	ADAM10 counter	ADAM17 confirm
Cc1cccc(Nc2nnc(SCC(=O)c3ccc(Br)s3)s2)c1C	12	0	0	0	0	0	0	12
OC(c1cccc(Cl)c1)c1nc(-c2ccoc2)cs1 (stereo not given)	0	0	0	-	0	0	-	-
Cn1nc(C(=O)Nc2ccc(Cl)cc2)cc1C(=O)Nc1ccc(Cl)cc1	0	0	0	0	0	0	-	-
N#CCCN1CCC(N)=NC1=NC#N	0	0	0	-	-	0	-	-
OC(c1ccc(-c2ccccc2)cc1)c1ncc(-c2ccc(F)cc2)[nH]1 (stereo not given)	11.4	0	0	-	0	0	22.9	12.2
CCOP(=O)(OCC)c1nc(-c2ccc(OC)cc2)oc1N1CCOCC1	0	0	0	0	0	0	-	-
CCOC(=O)c1sc(NC(=O)c2cccs2)cc1C	0	0	0	0	0	0	-	-
Cc1cccc(/C(N)=N/OC(=O)N2CCOCC2)c1	12.7	0	0	0	0	0	0	12.5
C=CCCC1CN(Cc2ccc(OC)cc2)S(=O)(=O)c2c(Oc3ccc(C(C)C)cc3)cccc2O1 (stereo not given)	0	0	0	-	-	0	-	-
O=C(NCCNC(=O)c1ccc(Cl)cc1Cl)c1ccco1	0	0	0	0	0	0	-	-
Cc1ccccc1OCC(=O)Nc1ccc(C)c(S(=O)(=O)N2CCCCCC2)c1	8.7	0	0	0	0	0	26	13
C=CCC[C@@H](Cc1ccc(F)cc1)C(=O)OC[C@H](C)NC(=O)[C@@H](CC=C)CC(=O)N(CCO)Cc1ccccc1	9.8	0	0	0	0	0	0	0
C[C@H](CO)N1C[C@H](C)[C@@H](CN(C)C(=O)Nc2ccccc2F)OCc2cnnn2CCCC1=O	0	0	0	0	0	0	-	-
O=C(NCc1ccccc1Cl)C1CCCN(c2ncccn2)C1 (stereo not given)	0	0	0	-	-	0	-	-
O=C(N/N=C/c1cc2c(cc1Br)OCO2)c1ccccn1	0	0	0	0	0	0	-	-
CCOC(=O)c1c(C)[nH]c(C)c1S(=O)(=O)NCCc1sccc1C	9.0	0	0	0	0	0	0	0
O=C(NCC1CCCN1S(=O)(=O)c1cccs1)C(=O)Nc1ccccc1F (stereo not given)	0	0	0	0	0	0	-	-
CCN(CC(=O)NC(=O)NC1CCCC1)Cc1ccccc1	0	0	0	0	0	0	-	-
